Measurements reported in the supplement of paper PMC12350171.
Structures can show the parent of a compound that is named as a salt. A number with no mark means an inactive call.

Assays:
Conditions in all cases: 20 µM
[1] = tested on: Salmonella enterica typhimurium; test: growth AUC normalised to DMSO control (fraction of control); higher = less growth inhibition, active = hit call of the paper
Summary of the method: (§1)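 Hemin and NAD were added to the medium for Haemophilus parainfluenzae. All pathogens, after two anaerobic passages, were inoculated at a starting OD578 of 0.01 into pre-reduced mGAM plates with 20 μM compound and 1% DMSO under breathable seals, and OD578 was read hourly for 24 h in three biological replicates. AUC of each growth curve was obtained with the trapezoidal rule up to the exponential-to-stationary transition and normalised to DMSO controls from the same plate.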

Shigella flexneri = test: as above
Summary of the method: as §1

Vibrio cholerae = test: as above
Summary of the method: as §1

[2] = tested on: Yersinia pseudotuberculosis; test: as above
Summary of the method: as §1

P. vulgatus RND KO = test: growth AUC normalised to DMSO control (median) (fraction of control); higher = less growth inhibition, active = hit call of the paper
Summary of the method: (§2)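 After two overnight anaerobic passages, strains were inoculated at OD578 0.01 into mGAM in 96-well plates containing approved-drug library compounds at 20 μM and 1% DMSO. Growth was followed by reading OD578 hourly for 24 h within an anaerobic incubator. Area under the curve, taken by the trapezoidal rule up to the start of stationary phase, was normalised to same-plate vehicle wells, and the median of three biological replicates is listed.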

P. vulgatus WT = test: as above
Summary of the method: as §2

[3] = tested on: S. enterica typhimurium WT; test: as above
Summary of the method: as §2

[4] = tested on: S. enterica typhimurium tolC KO; test: as above
Summary of the method: as §2
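For growth AUC normalised to DMSO control (median) in this document: active when median AUC fell below 0.1.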

| SMILES | growth AUC normalised to DMSO control [1] | growth AUC normalised to DMSO control (Shigella flexneri) | growth AUC normalised to DMSO control (Vibrio cholerae) | growth AUC normalised to DMSO control [2] | growth AUC normalised to DMSO control (P. vulgatus RND KO) | growth AUC normalised to DMSO control (P. vulgatus WT) | growth AUC normalised to DMSO control [3] | growth AUC normalised to DMSO control [4] |
| --- | --- | --- | --- | --- | --- | --- | --- | --- |
| CN(C)CCC=C1c2ccccc2C=Cc2ccccc21 [Cyclobenzaprine hydrochloride] | 0.98 | 0.955 | 0.866 (active) | 0.998 | 0.933 | 0.936 | 1 | 0.853 |
| CC(C)(Oc1ccc(C2CC2(Cl)Cl)cc1)C(=O)O (stereo unspecified) [Ciprofibrate] | 1.01 | 0.998 | 0.997 | 0.995 | 0.973 | 0.961 | 0.992 | 0.993 |
| CCCCCCCCNC(C)C(O)c1ccc(SC(C)C)cc1 (stereo unspecified) [Suloctidil] | 1.02 | 0.995 | 1 | 0.937 | 0.992 | 1.02 | 1.02 | 0.997 |
| CC(=O)Oc1cc(C(F)(F)F)ccc1C(=O)O [Triflusal] | 0.964 | 0.949 | 0.959 | 0.954 | 0.979 | 1 | 0.995 | 0.955 |
| C=CCOc1ccccc1OCC(O)CNC(C)C (stereo unspecified) [Oxprenolol hydrochloride] | 0.993 | 1.02 | 1.03 | 1 | 0.998 | 1 | 0.997 | 0.994 |
| CC(C)(C)NCC(O)COc1cccc2c1CCC(=O)N2 (stereo unspecified) [Carteolol hydrochloride] | 1 | 0.985 | 0.993 | 1 | 0.945 | 0.968 | 0.998 | 0.991 |
| CCN(CC)CCNc1ccc(CO)c2sc3ccccc3c(=O)c12 [Hycanthone] | 0.936 | 0.984 | 0.879 | 0.991 | 0.994 | 0.96 | 0.993 | 0.163 |
| O=C1CCC(N2C(=O)c3ccccc3C2=O)C(=O)N1 (stereo unspecified) [Thalidomide] | 0.994 | 0.971 | 0.996 | 0.988 | 0.999 | 1.01 | 1 | 1 |
| c1ccc(C2CN3CCSC3=N2)cc1 (stereo unspecified) [Tetramisole hydrochloride] | 1.01 | 1.03 | 1.01 | 1.01 | – | – | – | – |
| CC(c1cc2ccccc2s1)N(O)C(N)=O (stereo unspecified) [Zileuton] | 0.987 | 0.986 | 1 | 0.931 | 1.01 | 0.985 | 1 | 0.993 |
| Nc1ccn([C@@H]2O[C@H](CO)[C@@H](O)C2(F)F)c(=O)n1 [Gemcitabine] | 1.01 | 1.04 | 1.01 | 1.03 | 1.01 | 1.02 | 0.983 | – |
| COc1ccc2cc([C@@H](C)C(=O)O)ccc2c1 [(R) Naproxen sodium salt] | 1.02 | 1.08 | 1.06 | 1.03 | 1.06 | 1.07 | 1 | 1.02 |
| CC1(C)S[C@@H]2[C@H](NC(=O)[C@H](NC(=O)N3CCNC3=O)c3ccccc3)C(=O)N2[C@H]1C(=O)O [Azlocillin sodium salt] | 0.766 (active) | 0.0935 (active) | 0.78 (active) | 0.281 (active) | 0.0105 (active) | 0.0107 (active) | 0.887 | 0.00584 (active) |
| O=C(CCCCC(=O)Nc1c(I)cc(I)c(C(=O)O)c1I)Nc1c(I)cc(I)c(C(=O)O)c1I [Iodipamide] | 0.986 | 0.998 | 0.995 | 1 | 1.01 | 1 | 0.999 | 1.01 |
| CCCNC(C)C(=O)Nc1ccccc1C (stereo unspecified) [Prilocaine hydrochloride] | 0.987 | 1 | 1 | 0.998 | 0.99 | 1 | 0.992 | 0.993 |
| O=C1CCc2cc(OCCCCc3nnnn3C3CCCCC3)ccc2N1 [Cilostazol] | 0.985 | 0.971 | 0.958 | 0.989 | 0.975 | 0.98 | 1 | 0.851 |
| Cc1c(N(C)C)c(=O)n(-c2ccccc2)n1C [Amidopyrine] | 1.01 | 1.03 | 1.05 | 1.01 | 1 | 1.02 | 1.01 | 0.999 |
| OCCN1CCN(CCCN2c3ccccc3Sc3ccc(C(F)(F)F)cc32)CC1 [Fluphenazine dihydrochloride] | 1.01 | 0.97 | 1.01 | 1.01 | 1 | 1 | 0.993 | 0.918 |
| CCCNC(C)(C)COC(=O)c1ccccc1 [Meprylcaine hydrochloride] | 0.996 | 1.02 | 1.01 | 1.01 | 0.984 | 1.01 | 1 | 0.995 |
| C1N2CN3CN1CN(C2)C3 [Methenamine] | 1.02 | 1.02 | 1.05 | 1.03 | 1 | 1.03 | 1 | 0.991 |
| COc1ccc(/C=C/C(=O)Nc2ccccc2C(=O)O)cc1OC [Tranilast] | 0.999 | 0.973 | 0.992 | 1.01 | 0.999 | 1.02 | 1.04 | 0.952 |
| CN(C)CC/C=C1/c2ccccc2COc2ccc(CC(=O)O)cc21 [Olopatadine hydrochloride] | 1.02 | 0.963 | 1.03 | 1.02 | 0.99 | 0.984 | 0.992 | 0.992 |
| N/C(=N\C(=O)c1nc(Cl)c(N)nc1N)NCc1ccccc1 [Benzamil hydrochloride] | 0.972 | 0.986 | 0.99 | 0.998 | 0.996 | 0.991 | 0.998 | 0.984 |
| CCCCC(CC)CN1CN(CC(CC)CCCC)CC(C)(N)C1 (stereo unspecified) [Hexetidine] | 1.04 | 1.05 | 1.02 | 1.04 | 1.02 | 1.03 | 1.02 | 0.88 |
| OCCN1C[C@H](O)[C@@H](O)[C@H](O)[C@H]1CO [Miglitol] | 0.991 | 0.971 | 0.986 | 0.991 | 1 | 0.995 | 1.01 | 0.988 |
| Cc1cc(-n2c(=O)[nH]c(=O)n(C)c2=O)ccc1Oc1ccc(SC(F)(F)F)cc1 [Toltrazuril] | 1.01 | 0.995 | 1 | 1.01 | – | – | – | – |
| CCCCOC(=O)c1ccc(O)cc1 [Butylparaben] | 1.01 | 0.969 | 0.896 | 0.962 | 0.974 | 1 | 0.994 | 0.953 |
| CC(C)(C)NC[C@H](O)COc1cccc2c1CCCC2=O [(-) Levobunolol hydrochloride] | 0.994 | 0.936 | 0.973 | 0.989 | 0.982 | 0.981 | 0.995 | 0.997 |
| CCCCC(C)(O)C/C=C/[C@H]1[C@H](O)CC(=O)[C@@H]1CCCCCCC(=O)OC (mixture of isomers) [Misoprostol] | 1.02 | 1.01 | 1.02 | 1.01 | 0.996 | 0.992 | 1.01 | 0.991 |
| C#C[C@]1(O)CC[C@H]2[C@@H]3[C@H](C)CC4=C(CCC(=O)C4)[C@H]3CC[C@@]21C [Tibolone] | 0.999 | 0.971 | 0.974 | 1 | 0.963 | 0.994 | 1 | 0.986 |
